Assay results as given in PMC4336329 (PLoS ONE, 2015).
About 14,000 (4.5%) of roughly 310,000 compounds showed an effect of 50% or more. Effects have a minus sign here. The full list was thinned out, with strong results kept by preference.

Molecular target: human ether-à-go-go-related gene (hERG) potassium channel (human, UniProt Q12809)
Test: primary screen, population patch clamp on CHO cells stably expressing hERG; higher = less effect of the substance
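Also: peak tail current of the secondary pulse compared with the same well before compound.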

Chain of human ether-à-go-go-related gene (hERG) potassium channel (Q12809 whole entry, looked up): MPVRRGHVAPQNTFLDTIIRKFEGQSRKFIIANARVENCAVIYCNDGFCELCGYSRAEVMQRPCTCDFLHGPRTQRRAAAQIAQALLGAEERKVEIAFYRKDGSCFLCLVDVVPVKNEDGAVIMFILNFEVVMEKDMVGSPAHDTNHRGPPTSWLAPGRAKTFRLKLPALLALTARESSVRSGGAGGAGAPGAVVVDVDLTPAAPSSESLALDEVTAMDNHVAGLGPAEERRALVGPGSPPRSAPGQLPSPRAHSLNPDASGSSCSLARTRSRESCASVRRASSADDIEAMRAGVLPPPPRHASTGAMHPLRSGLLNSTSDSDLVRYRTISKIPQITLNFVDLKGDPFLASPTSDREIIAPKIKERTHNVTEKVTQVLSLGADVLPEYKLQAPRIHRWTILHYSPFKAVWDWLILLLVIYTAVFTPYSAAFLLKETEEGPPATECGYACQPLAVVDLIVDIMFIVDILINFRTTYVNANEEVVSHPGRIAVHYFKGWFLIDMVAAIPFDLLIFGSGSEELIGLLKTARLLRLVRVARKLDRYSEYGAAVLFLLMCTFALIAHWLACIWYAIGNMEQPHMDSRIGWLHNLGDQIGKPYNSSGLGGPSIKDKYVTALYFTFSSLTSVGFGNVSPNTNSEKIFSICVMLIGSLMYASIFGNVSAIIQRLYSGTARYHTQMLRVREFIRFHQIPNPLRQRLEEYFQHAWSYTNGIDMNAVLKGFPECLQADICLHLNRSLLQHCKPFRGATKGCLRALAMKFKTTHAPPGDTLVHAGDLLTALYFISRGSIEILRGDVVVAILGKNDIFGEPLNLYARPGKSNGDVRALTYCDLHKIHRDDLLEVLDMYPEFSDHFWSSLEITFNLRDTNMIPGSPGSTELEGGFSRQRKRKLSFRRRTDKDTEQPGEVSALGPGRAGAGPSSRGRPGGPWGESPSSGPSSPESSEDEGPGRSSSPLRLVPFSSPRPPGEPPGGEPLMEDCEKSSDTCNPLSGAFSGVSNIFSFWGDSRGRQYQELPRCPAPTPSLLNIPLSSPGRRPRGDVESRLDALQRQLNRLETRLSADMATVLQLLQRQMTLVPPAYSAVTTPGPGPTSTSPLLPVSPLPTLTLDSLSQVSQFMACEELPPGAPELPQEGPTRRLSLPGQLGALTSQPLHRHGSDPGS

Structure (SMILES) | hERG current change (%, negative = inhibition) at 10uM [%]
CC(C)(O)C#Cc1ccc(C(=O)NCCc2ccc(S(N)(=O)=O)cc2)cc1 | 13.6
O=C(NCc1cccs1)c1ccccc1F | -3.47
O=C(CSc1ccccn1)NCc1ccc2c(c1)OCO2 | 3.5
Cc1cc(C)nc(/N=C(\N)Nc2ccc(C(C)C)cc2)n1 | -67.5
Cc1cccc2sc(N(CCCN(C)C)C(=O)c3ccc(S(=O)(=O)N4CCc5ccccc5C4)cc3)nc12.Cl | 13.9
CCOc1ccccc1N(C(=O)c1ccccc1Cl)C1=NC(C)(C)CS1 | -2.51
COCc1cc(=O)[nH]c(Sc2c(-c3ccccc3)c3ccc(Cl)cc3[nH]c2=O)n1 | 20.4
COc1ccc(C(=O)Nc2ccccc2C)cc1S(=O)(=O)N1CCOCC1 | 2.73
Cc1cc(C)n(C(=O)CSc2nc3ccccc3o2)n1 | 19.3
Cc1ccc(N(CC2CO2)S(=O)(=O)c2ccc(C)cc2)cc1 (stereo not drawn) | -5.18
COCCCN=Cc1c(-c2ccccc2)[nH]n(-c2nc3ccccc3s2)c1=O | -75.1
O=C(NC1CCSc2ccccc21)c1ccc([N+](=O)[O-])cc1 (stereo not drawn) | -40.3
Cc1ccc(C)c(N2CCN(C(=O)C3CCN(S(=O)(=O)c4cccc5nsnc45)CC3)CC2)c1 | -8.49
CCOC(=O)CSc1ncnc2c1sc1nc(N3CCOCC3)c3c(c12)CCCC3 | 12.7
CC1(O)CC(=O)N(c2ccccc2)O1 (stereo not drawn) | -1.7
Cc1cc(C(=O)OCC(=O)Nc2nccs2)c2ccccc2n1 | 1.22
O=C1c2ccccc2C(=O)c2c1cccc2N1CCN(CCO)CC1 | -69.7
CCC(C)N(C(=O)CN1C(=O)NC2(CCc3ccccc32)C1=O)C1CCS(=O)(=O)C1 (stereo not drawn) | -3.41
COc1cc2c(cc1OC)CN(CC(=O)Nc1ccccc1C(=O)NC1CC1)CC2 | -24.5
COCCn1nnnc1C(CC(C)C)N1CCN(c2nc3ccccc3s2)CC1 (stereo not drawn) | -9.4
CSc1nc(=S)n(-c2ccc([N+](=O)[O-])cc2)c(C)c1C(C)=O | -68.3
Cc1ccc(C)c(N(C(=O)CCC(=O)Nc2cc(C)on2)C(C(=O)NC2CCCC2)c2ccco2)c1 (stereo not drawn) | 10.2
O=C(Nc1ccnn1C1CCN(Cc2ccccn2)CC1)c1cccc(F)c1 | -7.3
Cc1cc(NC(=O)COC(=O)C(C)Oc2ccc(Cl)cc2Cl)no1 (stereo not drawn) | 12.2

Structure (SMILES) | hERG current change (%, negative = inhibition) at 10uM [%]
Cc1ccc(C(C)C)c(OCC(=O)NCC(c2cccs2)N2CCOCC2)c1 (stereo not drawn) | -48.1
Cn1c(CN2CCCCC2)nc2cc(NC(=O)c3ccc(Cl)cc3)ccc21 | -59.8
CSc1ccc(C(=O)C2CCCN(C(=O)c3ccc(C)nc3)C2)cc1 (stereo not drawn) | -22.4
CCn1c(=O)c2c(nc3n2CCCN3Cc2ccccc2)n(C)c1=O | -18.2
COc1ccc(C(=O)N/C(=C\c2cccc3ccccc23)C(=O)N2CCN(C)CC2)cc1 | -65.6
COc1ccc(CN2C(=O)CCC(C(=O)O)C2c2ccccc2)cc1 (stereo not drawn) | 25.6
COc1ccc(C(=O)N2CCC(n3nccc3NC(=O)C3CC3)CC2)cc1F | -26.8
Cc1nc2ccccc2c(=O)n1CCN1CCOCC1 | 4.18
CCOC(=O)CNC(=O)CSc1nnc(-c2ccncc2)n1-c1ccc(Cl)cc1 | -8.18
Cc1cccc(CN2CCN(C(c3ccccc3)c3ccc(Cl)cc3)CC2)c1.Cl (stereo not drawn) | 18.5
COc1ccc(C(CC(=O)O)NC(C)=O)cc1OC (stereo not drawn) | 10.4
Cc1nc(N2CCN(C(=O)c3ccco3)CC2)c2c3c(sc2n1)CC(C)CC3 (stereo not drawn) | -63.9
CC(C)c1ccc(C(=O)NCCCN(C)C)cc1 | -17.1
COC(=O)C1=NNC2(c3ccc(C)cc3)C(=O)N(c3ccc(C)cc3)C(=O)C12 (stereo not drawn) | 16.5
Cn1c(N)c(C(=O)COC(=O)c2ccc(Cl)c(S(=O)(=O)N3CCCC3)c2)c(=O)n(C)c1=O | -43.9
N#CCSc1nnc(C2CCCCC2)n1-c1ccccc1 | 4.45
O=C(C[n+]1ccc2ccccc2c1)c1ccc(NC(=O)c2ccccc2)cc1.[Br-] | -0.135
O=C(CCn1cccc1)Nc1ccc(OC(F)(F)F)cc1 | 2.32
COc1ccc(CC(=O)N/N=C/c2ccc(-c3cccc(C(=O)O)c3)o2)cc1OC | 3.33
COc1ccc(N=C2CCCN2CC(N)=O)cc1.Cl | -0.486
S=C(Nc1ccc(Cl)cc1)NC1CCN(Cc2ccccc2)CC1 | -39.9
CCN(CC)c1ccc2cc(C(=O)NCc3ccc(F)cc3)c(=N)oc2c1 | -23.4
CCOCCCn1c(=NC(=O)c2cccnc2)c(C(=O)OCC)cc2c(=O)n3ccccc3nc21 | -70.1
CCn1ccc(C(=O)NC2=NCCS2)n1 | -3.73

Structure (SMILES) | hERG current change (%, negative = inhibition) at 10uM [%]
CCc1ccc(/C=N/NC(=O)c2cc(-c3ccccc3OC)nc3ccccc23)s1 | 9.69
O=C(c1cn(-c2ccccc2)nc1-c1ccc(Cl)s1)N1CCOCC1 | -20.9
Cc1ccnc(Nc2nc3ccccc3s2)n1 | -4.71
CCN1CCN(Cc2cc(C(C)(C)C)c(O)c(C(C)(C)C)c2)CC1 | -26.5
O=C(O)CCc1ccc(S(=O)(=O)N2CCOCC2)cc1 | 9.65
Cc1nc2ccccc2c(=O)n1/N=C/c1ccc(O)cc1O | 10.4
Cn1c(CN2CCCCC2)nc2cc([N+](=O)[O-])ccc21 | -0.791
O=C(COC(=O)CCNS(=O)(=O)c1cccc(C(F)(F)F)c1)NC(=O)NC1CCCCC1 | -14.4
CCCCCc1ccc(CC(=O)O)cc1 | 11.4
Cc1cc(C)c2c(n1)nn1c(N3CCN(c4ccccc4C)CC3)cc(C)nc21 | 7.78
C=CCn1c(SCC(=O)Nc2ccc3c(c2)OCCO3)nnc1-c1ccccn1 | -28.3
O=C(c1ccc(F)cc1)N1CCC(C(=O)N2CCN(S(=O)(=O)c3ccccc3Br)CC2)CC1 | -32.6
OCCC1CN(Cc2ccc(C(F)(F)F)cc2)CCN1Cc1ccccc1 (stereo not drawn) | -56.8
O=C1c2cccc3c(Nc4ccccc4Cl)c([N+](=O)[O-])cc(c23)C(=O)N1CCO | -22.8
Cc1ccc(/C=N/NC(=O)Cn2cnc3ccccc32)cc1 | 14.4
Cc1onc(-c2c(F)cccc2Cl)c1C(=O)NCc1cccs1 | -21.2
CCOC(=O)N1CCC(n2c(SCC(=O)Nc3ccccc3OC)nc3ccccc3c2=O)CC1 | -66.4
CN(c1ccc(OCC(=O)OCC(=O)NCc2ccco2)cc1)S(=O)(=O)c1ccc2ccccc2c1 | 2.22
Cc1ccc2nc(N(CCN(C)C)C(=O)c3cc(Cl)sc3Cl)sc2c1.Cl | 7.55
C/C(=N\O)C(=O)NCCN1CCCCC1 | -10.2
CN(C)S(=O)(=O)c1ccc(N2CCCC2)c(C(=O)Nc2ccccc2OC(F)F)c1 | -54.2
CCOCCCn1c(=N)c(S(=O)(=O)c2ccccc2)cc2c(=O)n3cc(C)ccc3nc21 | -19.1
CCOC(=O)c1cnc2c(cnn2C)c1NCCCn1ccnc1 | -35.9
Cc1cc(C(=O)COC(=O)c2cccnc2Cl)c(C)n1CC1CCCO1 (stereo not drawn) | -20.1

Structure (SMILES) | hERG current change (%, negative = inhibition) at 10uM [%]
O=C(C1=C[C@H](c2ccc3c(c2)OCO3)C[C@H](OCCCCO)O1)N1CCN(Cc2ccc3c(c2)OCO3)CC1 | -69.1
COc1cc([N+](=O)[O-])cc(/C=N/NC(=O)Cn2cncn2)c1O | 5.88
Cc1cc(Cl)c(OCCCNC2CCCC2)c(Br)c1.O=C(O)C(=O)O | -56.9
CCC(C)NCCCCOc1ccc(Br)cc1.O=C(O)C(=O)O (stereo not drawn) | -32.6
Cc1ccc(-n2cccn2)c([C@@H]2C[C@H]3CN(C)C(=O)[C@]34CCCN24)c1 | -61.1
CC(=O)Nc1ccc(OCCOc2ccc([N+](=O)[O-])cc2)cc1 | 0.991
Cc1ccc(NCc2nnc(SCC(=O)N(Cc3ccccc3)C(C)(C)C)o2)c(C)c1 | -9.53
Cc1ccc(-n2c(SCC(=O)N3CCOCC3)nnc2-c2ccncc2)cc1C | -10.6
COc1ccc(-c2cc(C(=O)NCC3CCCO3)c3cc(C)ccc3n2)cc1 (stereo not drawn) | -3.03
C=CCSc1nnc(COc2ccc(=O)n(-c3ccccc3)n2)n1CC | -2.15
N#CC(=C=[N-])c1nc2ccccc2nc1-[n+]1ccccc1 | -2.11
CCn1c(SCC(=O)Nc2cc(C)on2)nnc1-c1ccccc1 | -3.05
Cn1c(SCCc2ccc([N+](=O)[O-])cc2)nccc1=O | -59.9
Cc1ccc(N2CCCn3c2cc(C)c(C#N)c3=O)cc1Cl | -22.8
Cl.OC(COCc1ccc(Cl)cc1)CN1CCc2ccccc2C1 (stereo not drawn) | -70.4
O=C(C1=C[C@H](c2ccc(Br)cc2)C[C@H](OCc2ccc(CO)cc2)O1)N1CCN(Cc2ccc3c(c2)OCO3)CC1 | -19.8
Cc1ccc(C(=O)N2CCC(C(=O)Nc3cccc([N+](=O)[O-])c3)CC2)cc1 | -80.1
COC(=O)c1ccc(N2CCOCC2)c(NC(=O)c2ccc(Br)o2)c1 | 7.34
Cc1nonc1CC(=O)NC1CC(C)(C)Cc2c1cnn2-c1ccc(F)cc1 (stereo not drawn) | -15.7
CC(C)=CCN1CCN(CC#Cc2ccccc2)CC1CCO (stereo not drawn) | -13
Cc1cc(C)n2c(Br)c(CSc3nc4ccccc4s3)nc2n1 | -76.7
CCCCCC#CCN1CCN(C23CC4CC(CC(C4)C2)C3)CC1 | -58.6
CCOc1ccc(S(=O)(=O)Nc2ccc(C(=O)NCC(c3ccco3)N3CCCCC3)cc2)cc1 (stereo not drawn) | -25.1
CCOC(=O)CSc1nnc(-c2cccs2)n1-c1ccccc1 | -42.8
